Source: PubChem BioAssay (NCI)
Compounds without any hit were thinned out: in the full panel of roughly 83,000, 20% have a hit.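 The test compound was applied at a single concentration to cells in 96-well plates for 48 hours, and percent growth was recorded.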 Activity calls are given as the source filed them. The calls were made as follows: active = growth percent below 10; inactive = the rest.

Experiments:
Experiment in all cases: NCI-60 one-dose screen, 48 h (100 = growth as untreated, 0 = no growth, -100 = all killed)
Details in all cases: 10 µM unless noted
[1] = system: DU-145 prostate
[2] = system: K-562 leukemia
[3] = system: MALME-3M melanoma
[4] = system: MDA-MB-231 breast
[5] = system: RXF 393 renal
[6] = system: SF-268 CNS
[7] = system: SF-295 CNS
[8] = system: SF-539 CNS
[9] = system: UACC-257 melanoma
[10] = system: M14 melanoma
[11] = system: HCT-15 colon
[12] = system: HT29 colon
[13] = system: SNB-75 CNS
[14] = system: SNB-19 CNS
[15] = system: U251 CNS
[16] = system: PC-3 prostate
[17] = system: SK-MEL-5 melanoma
[18] = system: UACC-62 melanoma
[19] = system: LOX IMVI melanoma
[20] = system: SK-MEL-28 melanoma

Measured: growth

Cc1ccc(C(=O)CSc2nc(-c3ccc(Br)cc3)c(C#N)c(=O)[nH]2)cc1
inactive: [1] 104% | [2] 53.3% | [3] 93% | [4] 96.4% | [5] 99.1% | [6] 97.5% | [7] 106% | [8] 94.8% | [9] 98.7% | [10] 92.7% | [11] 105% | [12] 93.9% | [13] 64.5% | [14] 96.7% | [15] 105% | [16] 90.9% | [17] 97.2% | [18] 97.1% | [19] 98% | [20] 101%

N/C(=N\c1nc2ccccc2s1)NC(=O)Nc1cccc(Cl)c1
inactive: [1] 52.4% | [2] 13.9% | [3] 42.6% | [4] 59.4% | [5] 68.6% | [6] 55.9% | [7] 40% | [9] 48.9% | [10] 10.3% | [11] 17.9% | [12] 10.2% | [13] 13.7% | [14] 42.2% | [15] 26.1% | [16] 42.4% | [17] 32.3% | [18] 25.8% | [19] 38.9% | [20] 60.1%
active: [8] 2.83%

C=C1C(=O)O[C@H]2[C@H]1CC/C(COC(=O)C(=O)c1c[nH]c3ccc(OC)cc13)=C\CC[C@@]1(C)O[C@@H]21
inactive: [7] 33.1%
active: [1] -89.8% | [2] -7.42% | [3] -71.4% | [4] -64.8% | [5] -93.1% | [6] -53.2% | [8] -97.4% | [9] -93.9% | [10] -79.1% | [11] -49.8% | [12] -69.7% | [13] -88.4% | [14] -17.6% | [15] -97.8% | [16] -70% | [17] -96.6% | [18] -76.6% | [19] -77.4% | [20] -75.3%

O=c1cc(C2NNC(=S)N2)c2ccc3ccccc3c2o1 (stereo not given)
inactive: [1] 109% | [2] 90.5% | [3] 104% | [4] 96.3% | [5] 87.4% | [6] 102% | [7] 100% | [8] 94.1% | [9] 116% | [10] 102% | [11] 98.1% | [12] 100% | [13] 105% | [14] 93.2% | [15] 96.8% | [16] 85.2% | [17] 96.8% | [18] 86.3% | [19] 87.5% | [20] 114%

O=C(c1ccc(Nc2nccc(NCCCCNc3ccnc4cc(Cl)ccc34)n2)cc1)N1CCCCC1
inactive: [1] 51.6% | [5] 46.9% | [6] 34.2% | [11] 11.2% | [14] 24.7% | [16] 28.7%
active: [2] -25.3% | [3] -78.6% | [4] -9.32% | [7] 1.19% | [8] -73.7% | [9] -50.8% | [10] -69% | [12] -11.3% | [13] -23.5% | [15] -31.6% | [17] -92.3% | [18] -23% | [19] -83.2% | [20] -52.5%

Cc1cccc(-c2nc(N(C)c3ccc4ncsc4c3)c3ccccc3n2)n1
inactive: [1] 94.1% | [2] 21.6% | [3] 79.5% | [4] 63.6% | [5] 84.3% | [6] 94.1% | [7] 77% | [8] 92.1% | [9] 76.1% | [10] 54.1% | [11] 51.5% | [12] 50.1% | [13] 94% | [14] 77.1% | [15] 82.2% | [16] 45.5% | [17] 22.4% | [18] 50.4% | [19] 77.5% | [20] 72%

COc1ccc(NC(=O)CSc2nnc(-c3cc(-c4ccccc4)nc4ccccc34)n2-c2ccccc2)cc1
inactive: [1] 99.7% | [2] 84.8% | [3] 88.7% | [4] 89.3% | [5] 99% | [6] 90.8% | [7] 97.4% | [8] 100% | [9] 99.2% | [10] 98.1% | [11] 95.4% | [12] 106% | [13] 79.3% | [14] 93.5% | [15] 100% | [16] 73.2% | [17] 90.8% | [18] 73.8% | [19] 97.3% | [20] 95.7%

CC(C)CC(NC(=O)CN(Cc1ccccc1)S(C)(=O)=O)C(=O)O (stereo not given)
inactive: [1] 104% | [2] 78% | [3] 98.8% | [4] 111% | [5] 80.3% | [6] 109% | [7] 96.4% | [8] 90.9% | [9] 103% | [10] 97% | [11] 101% | [12] 97.4% | [13] 80% | [14] 91.6% | [15] 103% | [16] 90.1% | [17] 95% | [18] 89.2% | [19] 100% | [20] 100%

COc1cc(-c2n/c(=C\c3c(O)[nH]c4ccc(Cl)cc34)cc3c2=Nc2ccccc2-3)cc(OC)c1OC
active: [1] -15.4% | [2] 3.48% | [3] -40.3% | [4] -14.9% | [5] -70.3% | [6] -11.8% | [7] 7.89% | [10] 0.836% | [12] -11.2% | [13] -4.26% | [15] -84.3% | [16] -13.1% | [18] 2.11% | [19] -63.6%
inactive: [8] 31.2% | [9] 27.2% | [11] 28.4% | [14] 14.9% | [17] 44.7% | [20] 16.5%

O=C1CCc2c(sc3[nH]c(=S)n(-c4ccc(OC(F)(F)F)cc4)c(=O)c23)C1
inactive: [1] 81.2% | [2] 18% | [3] 68% | [4] 61.4% | [5] 37.3% | [6] 25.6% | [7] 17.2% | [8] 19% | [9] 85.9% | [10] 59.6% | [11] 40.4% | [12] 104% | [13] 27.4% | [14] 17.1% | [15] 21.6% | [16] 16.1% | [17] 22.6% | [18] 10.8% | [19] 20.6% | [20] 43.2%

COc1ccc(/C=c2\nc3n(-c4ccccc4)c4nc5c6c(sc5c(=N)n4n-3c2=O)CCCC6)cc1
inactive: [1] 104% | [2] 67.2% | [3] 97.4% | [4] 59.9% | [5] 98.4% | [6] 88.8% | [7] 98.4% | [8] 94.9% | [9] 106% | [10] 96.7% | [11] 40.7% | [12] 109% | [13] 42.9% | [14] 84.9% | [15] 87.5% | [16] 63.5% | [17] 70.8% | [18] 74.1% | [19] 91.2% | [20] 102%

Cn1c(=O)c2c(nc(Cl)n2CCl)n(C)c1=O
active: [19] -0.952%
inactive: [1] 113% | [2] 21.3% | [3] 75.6% | [4] 105% | [5] 53% | [6] 104% | [7] 112% | [8] 103% | [9] 84.5% | [10] 12.4% | [11] 13.6% | [12] 80.9% | [13] 94% | [14] 100% | [15] 96% | [16] 98.5% | [17] 88.1% | [18] 94.7% | [20] 55%

N#CC1=C(c2ccc(Br)cc2)NC(SCC(=O)c2ccc(Br)cc2)NC1=O (stereo not given)
inactive: [1] 108% | [2] 91.1% | [3] 105% | [4] 105% | [5] 108% | [6] 98.9% | [7] 101% | [8] 96.2% | [9] 103% | [10] 100% | [11] 103% | [12] 105% | [13] 98.7% | [14] 110% | [15] 108% | [16] 92.4% | [17] 110% | [18] 109% | [19] 106% | [20] 111%
